According to the antibiotic and cytotoxicity screens of Wong et al. (2023):
In all, about 39,000 compounds went through this assay and about 1,500 (3.8%) were called active. The sample as a whole holds a higher share of actives than the screen did.

system: HSkMC (human skeletal muscle cells); assay: cytotoxicity call (relative viability < 0.9); settings: 10 µM

Compound	cytotoxicity call
C[C@H]1CN([C@@H](C)CO)C(=O)Cc2cc(NS(=O)(=O)c3ccccc3)ccc2O[C@@H]1CN(C)Cc1ccc(-c2ccccc2)cc1	active
COc1cccc(CNC(=O)C[C@H]2C=C[C@H](NC(=O)C3CCOCC3)[C@H](CO)O2)c1	inactive
CC(C)NC(=O)Nc1ccc2c(c1)C(=O)N([C@H](C)CO)C[C@H](C)[C@H](CN(C)C(=O)Nc1cccc3ccccc13)OCCCC[C@H](C)O2	inactive
C[C@H]1CN([C@@H](C)CO)C(=O)c2cccc(NC(=O)Nc3ccc(F)cc3)c2O[C@@H]1CN(C)Cc1ccc(C(F)(F)F)cc1	active
C=CC[C@@H](CC(=O)N[C@H](CO)Cc1ccccc1)C(=O)N[C@H](COC(=O)[C@@H](CC=C)Cc1ccc(F)cc1)Cc1c[nH]c2ccccc12	inactive
Cc1noc(C)c1S(=O)(=O)N(C)C[C@H]1Oc2ccc(NC(=O)Cc3ccccc3)cc2CC(=O)N([C@@H](C)CO)C[C@H]1C	inactive
CCCC#Cc1cnc2c(c1)C(=O)N([C@H](C)CO)C[C@@H](C)[C@@H](CN(C)S(=O)(=O)c1cn(C)cn1)O2	inactive
COc1ccc(S(=O)(=O)Nc2ccc3c(c2)C(=O)N([C@@H](C)CO)C[C@@H](C)[C@H](CN(C)C(=O)Nc2cccc4ccccc24)OCCCC[C@@H](C)O3)cc1	inactive
COc1ccc(N2C(=O)C[C@@H](c3ccc(Br)cc3)[C@H]2C(=O)Nc2cccc3cccnc23)cc1	inactive
Cc1ccc(S(=O)(=O)Nc2ccc3c(c2)C(=O)N([C@@H](C)CO)C[C@H](C)[C@@H](CN(C)S(=O)(=O)c2ccc(F)cc2)OCCCC[C@@H](C)O3)cc1	inactive
C[C@H](CO)N1C[C@H](C)[C@H](CN(C)S(=O)(=O)c2cn(C)cn2)Oc2c(NC(=O)c3cnccn3)cccc2C1=O	inactive
Cc1noc(C)c1NC(=O)N(C)C[C@@H]1Oc2ccc(NS(=O)(=O)c3cn(C)cn3)cc2C(=O)N([C@H](C)CO)C[C@@H]1C	inactive
CN1C(=O)c2cc(NS(C)(=O)=O)ccc2OC[C@H]2O[C@@H](CC(=O)N3CCOCC3)CC[C@@H]21	inactive
C=C1C2CCC3(C)C(c4ccoc4)OC(=O)CC13OC1CC(=O)C(C)(C)C(C(O)C(=O)OC)C12C (configuration not stated)	inactive
CC1(C)CC[C@]2(C(=O)O[C@H]3O[C@@H](CO)[C@@H](O)[C@@H](O)[C@@H]3O)CC[C@]3(C)C(=CC[C@H]4[C@@]5(C)C[C@@H](O)[C@H](O[C@H]6O[C@H](C(=O)O)[C@@H](O)[C@@H](O)[C@@H]6O)C(C)(C)[C@@H]5CC[C@]43C)[C@@H]2C1	inactive
C[C@H](CO)N1C[C@H](C)[C@H](CN(C)Cc2ccc(C(F)(F)F)cc2)Oc2ccc(NS(C)(=O)=O)cc2CC1=O	inactive
O=C(O)C[C@@H](O)C(=O)O	inactive
C[C@@H]1CN([C@H](C)CO)C(=O)CCCn2cc(nn2)CO[C@H]1CN(C)C(=O)Nc1ccc(C(F)(F)F)cc1	inactive

Compound	cytotoxicity call
COc1ccc2c3c([nH]c2c1)[C@@H](CO)N(C[C@]13CCN(CC1)C(=O)Nc1cccc(c1)F)C(=O)c1ccc(cc1)F	inactive
COc1ccc(NC(=O)Nc2ccc3c(c2)C(=O)N([C@H](C)CO)C[C@@H](C)[C@H](CN(C)S(=O)(=O)c2ccc(Cl)cc2)OCCCC[C@@H](C)O3)cc1	inactive
C[C@@H]1CN([C@@H](C)CO)C(=O)c2cccc(NS(=O)(=O)c3cn(C)cn3)c2O[C@@H]1CN(C)C(=O)NC1CCCCC1	inactive
C[C@@H]1CN([C@H](C)CO)C(=O)c2cc(NC(=O)Nc3cccc4ccccc34)ccc2O[C@@H]1CN(C)C(=O)Nc1cccc2ccccc12	active
C[C@H]1CN([C@@H](C)CO)C(=O)c2cccc(NC(=O)Nc3ccccc3)c2O[C@H]1CN(C)C(=O)Nc1cccc2ccccc12	inactive
C[C@H](CO)N1C[C@H](C)[C@H](CN(C)CC2CC2)OCCCC[C@H](C)Oc2ccc(NC(=O)Nc3ccc(C(F)(F)F)cc3)cc2C1=O	inactive
CN1CCN(C(=O)C[C@@H]2CC[C@@H]3[C@H](COc4ccc(NC(=O)c5cscn5)cc4C(=O)N3C)O2)CC1	inactive
C[C@H]1CN([C@@H](C)CO)C(=O)Cc2cc(NC(=O)Nc3cc(Cl)cc(Cl)c3)ccc2O[C@H]1CN(C)S(=O)(=O)c1ccc(Cl)cc1	active
C[C@H](CO)N1C[C@H](C)[C@@H](CN(C)C(=O)Nc2ccc3c(c2)OCO3)Oc2c(NC(=O)C3CC3)cccc2C1=O	inactive
C[C@@H]1CN([C@@H](C)CO)C(=O)c2cc(NC(=O)NC3CCCCC3)ccc2O[C@@H](C)CCCCO[C@H]1CN(C)C(=O)Nc1ccc2c(c1)OCO2	active
C=CC(=O)N[C@@H]1c2ccccc2C[C@@H]1O	inactive
C[C@H]1CN([C@@H](C)CO)C(=O)Cc2cc(NC(=O)CCCCCC(=O)Nc3ccccc3N)ccc2O[C@@H]1CN(C)Cc1ccc(C(F)(F)F)cc1	inactive
C[C@@H]1CCCCO[C@H](CN(C)C(=O)Nc2cccc3ccccc23)[C@@H](C)CN([C@@H](C)CO)C(=O)c2cc(NC(=O)c3ccncc3)ccc2O1	active
C[C@H]1CN([C@@H](C)CO)C(=O)c2c(c3ccccc3n2C)-c2ccccc2CO[C@H]1CN(C)C(=O)c1cc(Cl)cc(Cl)c1	inactive
C[C@@H]1CN([C@H](C)CO)C(=O)c2cc(NC(=O)CCCN(C)C)ccc2O[C@H]1CN(C)Cc1ccncc1	inactive
C[C@@H]1CN([C@@H](C)CO)C(=O)c2cc(C#Cc3ccccn3)cnc2O[C@H]1CN(C)C(=O)CCN1CCCCC1	inactive
C[C@@H]1CN([C@H](C)CO)C(=O)c2cccc(NC(=O)C3CC3)c2O[C@H]1CN(C)S(=O)(=O)c1cn(C)cn1	inactive
